This excerpt belongs to a sample that is enriched for the strongest signals.
Columns and labels:
Experiment in all cases: glycan array binding signal (z-score within array); higher = stronger binding
Settings in all cases: glycan notation: IUPAC condensed, linker removed
[1] = target: Fuc(a1-2)Gal(b1-3)GlcNAc(b1-2)Man(a1-3)[Fuc(a1-2)Gal(b1-3)GlcNAc(b1-2)Man(a1-6)]Man(b1-4)GlcNAc(b1-4)GlcNAc
Outline: (§1)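 Glycan array binding is given as a within-array Z-score, which can be read as non-binding when negative. The arrays, 3228 of them, came from the Consortium for Functional Glycomics database and were retained only where the protein sequence was available. Z-scores were averaged across arrays of the same protein sequence at different concentrations or buffers and across linkers.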

[2] = target: Fuc(a1-2)Gal(b1-4)GlcNAc6S
Outline: as §1

[3] = target: Fuc(a1-2)Gal(b1-4)[Fuc(a1-3)]GlcNAc(b1-2)[Fuc(a1-2)Gal(b1-4)[Fuc(a1-3)]GlcNAc(b1-4)]Man(a1-3)[Fuc(a1-2)Gal(b1-4)[Fuc(a1-3)]GlcNAc(b1-2)Man(a1-6)]Man(b1-4)GlcNAc(b1-4)GlcNAc
Outline: as §1

[4] = target: Fuc(a1-2)Gal(b1-4)[Fuc(a1-3)]GlcNAc(b1-3)Gal(b1-4)[Fuc(a1-3)]GlcNAc(b1-3)Gal(b1-4)[Fuc(a1-3)]GlcNAc
Outline: as §1

[5] = target: Fuc(a1-2)Gal6S(b1-3)GlcNAc
Outline: as §1

[6] = target: Fuc(a1-2)[Gal(a1-3)]Gal(b1-4)GlcNAc(b1-3)[Fuc(a1-2)[Gal(a1-3)]Gal(b1-4)GlcNAc(b1-6)]GalNAc
Outline: as §1

[7] = target: Fuc(a1-2)[GalNAc(a1-3)]Gal(b1-4)Glc
Outline: as §1

[8] = target: Fuc(a1-2)[GalNAc(a1-3)]Gal(b1-4)GlcNAc(b1-2)Man(a1-3)[Fuc(a1-2)[GalNAc(a1-3)]Gal(b1-4)GlcNAc(b1-2)Man(a1-6)]Man(b1-4)GlcNAc(b1-4)[Fuc(a1-6)]GlcNAc
Outline: as §1

[9] = target: Fuc(a1-3)[Gal(b1-4)]GlcNAc(b1-2)Man(a1-3)[Fuc(a1-3)[Gal(b1-4)]GlcNAc(b1-2)Man(a1-6)]Man(b1-4)GlcNAc(b1-4)GlcNAc
Outline: as §1

[10] = target: Fuc(a1-3)[Gal(b1-4)]GlcNAc(b1-3)Gal(b1-4)[Fuc(a1-3)]GlcNAc(b1-3)Gal(b1-4)[Fuc(a1-3)]GlcNAc
Outline: as §1

[11] = target: Fuc(a1-3)[Gal(b1-4)]GlcNAc(b1-3)GalNAc
Outline: as §1

Gal(a1-3)Gal = target: Gal(a1-3)Gal
Outline: as §1

[12] = target: Gal(b1-3)GalNAc(a1-3)[Fuc(a1-2)]Gal(b1-4)Glc
Outline: as §1

Gal(b1-3)GlcNAc = target: Gal(b1-3)GlcNAc
Outline: as §1

[13] = target: Gal(b1-3)GlcNAc(a1-3)Gal(b1-4)GlcNAc
Outline: as §1

[14] = target: Gal(b1-3)GlcNAc(b1-3)Gal(b1-4)GlcNAc(b1-2)[Gal(b1-3)GlcNAc(b1-3)Gal(b1-4)GlcNAc(b1-6)]Man(a1-6)[Gal(b1-3)GlcNAc(b1-3)Gal(b1-4)GlcNAc(b1-2)Man(a1-3)]Man(b1-4)GlcNAc(b1-4)[Fuc(a1-6)]GlcNAc
Outline: as §1

[15] = target: Gal(b1-4)GlcNAc(b1-3)Gal(b1-4)GlcNAc(b1-3)Gal(b1-4)GlcNAc(b1-2)Man(a1-3)[Gal(b1-4)GlcNAc(b1-3)Gal(b1-4)GlcNAc(b1-3)Gal(b1-4)GlcNAc(b1-2)Man(a1-6)]Man(b1-4)GlcNAc(b1-4)[Fuc(a1-6)]GlcNAc
Outline: as §1

[16] = target: Gal(b1-4)GlcNAc(b1-3)Gal(b1-4)GlcNAc(b1-3)Gal(b1-4)GlcNAc(b1-3)Gal(b1-4)GlcNAc(b1-3)Gal(b1-4)GlcNAc(b1-2)[Gal(b1-4)GlcNAc(b1-3)Gal(b1-4)GlcNAc(b1-3)Gal(b1-4)GlcNAc(b1-3)Gal(b1-4)GlcNAc(b1-3)Gal(b1-4)GlcNAc(b1-6)]Man(a1-6)[Gal(b1-4)GlcNAc(b1-3)Gal(b1-4)GlcNAc(b1-3)Gal(b1-4)GlcNAc(b1-3)Gal(b1-4)GlcNAc(b1-3)Gal(b1-4)GlcNAc(b1-2)Man(a1-3)]Man(b1-4)GlcNAc(b1-4)[Fuc(a1-6)]GlcNAc
Outline: as §1

[17] = target: Gal(b1-4)GlcNAc(b1-3)Gal(b1-4)GlcNAc(b1-3)Gal(b1-4)GlcNAc(b1-3)Gal(b1-4)GlcNAc(b1-3)Gal(b1-4)GlcNAc(b1-3)Gal(b1-4)GlcNAc(b1-2)Man(a1-3)[Gal(b1-4)GlcNAc(b1-3)Gal(b1-4)GlcNAc(b1-3)Gal(b1-4)GlcNAc(b1-3)Gal(b1-4)GlcNAc(b1-3)Gal(b1-4)GlcNAc(b1-3)Gal(b1-4)GlcNAc(b1-2)Man(a1-6)]Man(b1-4)GlcNAc(b1-4)GlcNAc
Outline: as §1

[18] = target: Gal(b1-4)GlcNAc(b1-3)Gal(b1-4)[Fuc(a1-3)]GlcNAc(b1-3)Gal(b1-4)[Fuc(a1-3)]GlcNAc
Outline: as §1

Gal(b1-6)Gal = target: Gal(b1-6)Gal
Outline: as §1

Gal3S(b1-4)GlcNAc = target: Gal3S(b1-4)GlcNAc
Outline: as §1

Gal3S6S(b1-4)GlcNAc = target: Gal3S6S(b1-4)GlcNAc
Outline: as §1

Gal6S(b1-4)Glc = target: Gal6S(b1-4)Glc
Outline: as §1

GalNAc(b1-3)GalNAc = target: GalNAc(b1-3)GalNAc
Outline: as §1

GalNAc(b1-3)GlcNAc = target: GalNAc(b1-3)GlcNAc
Outline: as §1

GalNAc(b1-4)Gal(b1-4)Glc = target: GalNAc(b1-4)Gal(b1-4)Glc
Outline: as §1

GalNAc(b1-4)GlcNAc = target: GalNAc(b1-4)GlcNAc
Outline: as §1

GalNAc(b1-4)GlcNAc6S = target: GalNAc(b1-4)GlcNAc6S
Outline: as §1

B1: CBP21 (Serratia marcescens), O83009 (protein)
chain: MNKTSRTLLSLGLLSAAMFGVSQQANAHGYVESPASRAYQCKLQLNTQCGSVQYEPQSVEGLKGFPQAGPADGHIASADKSTFFELDQQTPTRWNKLNLKTGPNSFTWKLTARHSTTSWRYFITKPNWDASQPLTRASFDLTPFCQFNDGGAIPAAQVTHQCNIPADRSGSHVILAVWDIADTANAFYQAIDVNLSK
glycan array binding signal (z-score) [1]: 4.3
glycan array binding signal (z-score) [2]: -1.02
glycan array binding signal (z-score) [3]: 3.02
glycan array binding signal (z-score) [4]: 2.95
glycan array binding signal (z-score) [5]: -0.19
glycan array binding signal (z-score) [6]: 2.99
glycan array binding signal (z-score) [7]: -0.513
glycan array binding signal (z-score) [8]: -0.038
glycan array binding signal (z-score) [9]: -0.009
glycan array binding signal (z-score) [10]: -1.15
glycan array binding signal (z-score) [11]: 0.402
glycan array binding signal (z-score) (Gal(a1-3)Gal): -0.172
glycan array binding signal (z-score) [12]: -0.45
glycan array binding signal (z-score) (Gal(b1-3)GlcNAc): -0.226
glycan array binding signal (z-score) [13]: 0.425
glycan array binding signal (z-score) [14]: 3.27
glycan array binding signal (z-score) [15]: 2.68
glycan array binding signal (z-score) [16]: 2.67
glycan array binding signal (z-score) [17]: 1.21
glycan array binding signal (z-score) [18]: -0.565
glycan array binding signal (z-score) (Gal(b1-6)Gal): -0.589
glycan array binding signal (z-score) (Gal3S(b1-4)GlcNAc): 1.21
glycan array binding signal (z-score) (Gal3S6S(b1-4)GlcNAc): 0.23
glycan array binding signal (z-score) (Gal6S(b1-4)Glc): -0.3
glycan array binding signal (z-score) (GalNAc(b1-3)GalNAc): -0.453
glycan array binding signal (z-score) (GalNAc(b1-3)GlcNAc): -0.162
glycan array binding signal (z-score) (GalNAc(b1-4)Gal(b1-4)Glc): 1.03
glycan array binding signal (z-score) (GalNAc(b1-4)GlcNAc): 0.482
glycan array binding signal (z-score) (GalNAc(b1-4)GlcNAc6S): 0.16

Reference: the supplement of paper PMC8728848
